# Screening results as filed in PubChem.
# A selection: hits, their analogues and other compounds. The true share with any hit is near 6.1%.
# D1 agonist = Allosteric Agonists of the Human D1 Dopamine Receptor: qHTS; actives 1% (n = 360,000); D(1A) dopamine receptor (Homo sapiens), P21728; HEK293 T-REx D1 cells, calcium flux, agonist mode; activation, % at 2 µM; AID 504660, 2011; in the data active = activation above about 30%; also: 0% is about no effect
# Target sequence (P21728 whole entry, looked up): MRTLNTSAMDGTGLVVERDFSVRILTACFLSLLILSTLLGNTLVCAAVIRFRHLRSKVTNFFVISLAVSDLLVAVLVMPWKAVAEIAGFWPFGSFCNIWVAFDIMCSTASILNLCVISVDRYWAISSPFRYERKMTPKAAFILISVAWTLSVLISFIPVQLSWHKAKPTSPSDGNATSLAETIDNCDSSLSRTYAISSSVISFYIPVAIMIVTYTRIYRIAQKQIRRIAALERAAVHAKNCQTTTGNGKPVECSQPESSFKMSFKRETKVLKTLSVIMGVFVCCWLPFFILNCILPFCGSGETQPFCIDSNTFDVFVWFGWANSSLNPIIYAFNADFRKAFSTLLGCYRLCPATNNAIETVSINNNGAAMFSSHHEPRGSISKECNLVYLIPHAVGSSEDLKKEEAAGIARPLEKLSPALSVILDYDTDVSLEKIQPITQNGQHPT
#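 Inducible HEK293 T-REx D1 cells, force-coupled to calcium signalling, were plated at 4000 cells/well with tetracycline and held overnight at 30 C. After no-wash calcium dye loading, compound-evoked calcium rise over 180 s flagged agonists.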
# D1 antagonist = Antagonist of Human D 1 Dopamine Receptor: qHTS. D(1A) dopamine receptor (Homo sapiens), P21728. HEK293 TREx D1 cells, calcium flux, dopamine EC80; stronger effect = lower value. activity change, negative = inhibition, % at 10 µM. actives 3.2% (n = 360,000). AID 504652, 2011; in the data active = activity change below about -30%; also: % is scaled to controls: 0 for no effect and ±100 for the full control effect
#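 Cells carrying a force-coupled, tetracycline-inducible human D1 receptor report calcium flux. Each well gets a 10 s baseline, compound with 180 s monitoring, then an EC80 dopamine stimulus with a second 180 s kinetic read.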
# D1 PAM = Potentiators of Human D1 Dopamine Receptor: qHTS; D(1A) dopamine receptor (Homo sapiens), P21728; HEK293 TREx D1 cells, calcium flux, dopamine EC20 potentiation; potentiation, % at 10 µM; actives 0.036% (n = 360,000); in the data active = potentiation above about 30%; also: 0% is about no effect
# DRD3 antagonist = qHTS of D3 Dopamine Receptor Antagonist: qHTS; D3R cells, DiscoveRx beta-arrestin luminescence, antagonist mode; stronger effect = lower value; max response, negative = inhibition, %; actives 2.5% (n = 360,000); AID 652054, 2013; in the data active = max response below about -50%; inconclusive = no clear call, values can overlap the other calls; also: % is scaled to controls: 0 for no effect and ±100 for the full control effect
#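 Cells plated overnight at 1500 cells/well, then exposed to library compounds with dopamine controls for 90 minutes at 37 degrees C. DiscoveRx reagent added for 30–60 minutes at room temperature; luminescence read, quantitative HTS format.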
# DRD3 agonist = qHTS of D3 Dopamine Receptor Agonist: qHTS. max activation, %. D3R DiscoveRx beta-arrestin cells, luminescence, 90 min. actives 0.58% (n = 410,000). D(3) dopamine receptor (Homo sapiens), P35462; in the data active = max activation above about 30%; also: 0% is about no effect
#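 Agonist-mode cell screen: cells plated at 1500/well and incubated overnight at 37 °C, then exposed to library compounds for 90 min at 37 °C. Detection reagent was added for 30–60 min at room temperature, and luminescence was read.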
# The depositor's hits bear a star; ? = inconclusive; / = not tested or not shown; ! = not active in a repeat.
SMILES,D1 agonist,D1 antagonist,D1 PAM,DRD3 antagonist,DRD3 agonist
NS(=O)(=O)c1ccc(NC(=O)C(Sc2ccccc2)c2ccccc2)cc1 (centres undefined),3.9,-32.8*,0.4,19.3,3.1
CNc1nc(Oc2ccc(=O)n(C)n2)nc(N2CCOCC2)n1,1.9,-30.6*!,-9.7,1.0,7.2
Cc1cccc(NS(=O)(=O)c2c(C)nc3sccn3c2=O)c1C,8.3,-7.4,-4.9,/,0.2
CC(C)(C)c1ccc(OCC(=O)N2CCCCCC2)c(Br)c1,9.7,-35.0*,-13.4,1.0,2.0
CC1CCN(S(=O)(=O)c2ccc(NC(=O)c3cccs3)cc2)CC1,5.0,-4.4,-4.3,0.0,-5.9
CCOc1ccc(CCNC(=O)C2CCN(c3ncnc4c3nc3n4CCCCC3)CC2)cc1,-0.3,-14.3,-1.2,/,66.4*
COc1ccc(C2=NO[C@@H]3C(=O)N(C4CCCCC4)C(=O)[C@H]23)cc1OC,25.9,-35.3*,-7.1,0.0,12.4
CCn1cc([N+](=O)[O-])c(C(=O)NCc2ccc3c(c2)OCO3)n1,1.4,1.3,-1.1,0.8,3.3
O=C(CCS(=O)(=O)c1nc(-c2cccs2)cc(C(F)(F)F)n1)Nc1cc(Br)ccc1O,4.2,-24.0,-4.4,/,-27.2
Cc1ccc(S(=O)(=O)Nc2cccc3ncccc23)s1,11.3,2.9,2.7,-77.4*,-24.9
Nc1ccc2nc(SCC(=O)Nc3ccc(N4CCOCC4)c(Cl)c3)sc2c1,17.5,-33.8*,-4.0,4.0,15.1
COc1cc(/C=C/C(=O)Nc2cccc(S(=O)(=O)NC3=NCCCCC3)c2)ccc1OCC#N,0.8,-2.3,-7.5,-19.3,-5.2
Cc1ccc(-c2nc(C)sc2CC(=O)OCC(=O)Nc2ccc(F)c(Cl)c2)cc1,/,/,/,0.2,0.3
Cc1ccccc1N1C(=O)C(Cl)=C(N2CCOCC2)C1=O,0.9,-45.3*,-3.3,3.2,2.0
O=C(O)c1ccc(/C=C2/SC(=S)N(Cc3ccccc3)C2=O)cc1,1.9,2.0,30.2*,2.1,2.5
CCCCCC(=O)Nc1cccc(C2=NOC3(C2)C[C@@H](C(N)=O)N(C(=O)CC(c2ccccc2)c2ccccc2)C3)c1 (some centres undefined),11.1,-5.0,0.2,-14.0,-23.6
CCOC(=O)[C@H]1[C@H]2COc3ccc(Br)cc3[C@@H]2N2C(=O)CN(Cc3ccc(OC)cc3)C(=O)[C@@]12C,0.3,-30.1*,1.7,24.0,-22.1
COc1ccccc1CCN1CCCC(CN(C)C(=O)CCC(N)=O)C1 (centres undefined),2.7,-21.4,-3.2,-14.0,1.3
CCOc1cc(CN2CCN(Cc3ccc(C)o3)C(CCO)C2)ccc1OC (centres undefined),1.6,6.1,-4.2,-28.7,0.4
COc1cc(S(=O)(=O)n2c(C)nc3ccccc32)ccc1F,0.3,-9.2,-5.8,-20.8,-5.9
Cc1cnc(CNC(=O)c2ccc(OC3CCN(C(=O)C4CC4)CC3)cc2)cn1,1.7,0.0,5.4,2.1,-1.8
COc1cc2c(cc1OC)C1O[C@](CCCCN3C(=O)c4ccccc4C3=O)(C2)OC2=C1C(=O)c1ccccc1C2=O,2.2,-13.0,-2.5,/,/
CC1CC(N(C(=O)c2ccco2)c2ccccc2)c2ccccc2N1 (centres undefined),0.6,-5.1,-0.1,-58.0*,-17.9
CCCN(CCC)CCc1cccc2c1CC(=O)N2,/,/,/,/,81.0*
O=C(CC1N=C2c3ccccc3N=C(SCC(=O)Nc3ccccc3F)N2C1=O)NCc1ccc2c(c1)OCO2 (centres undefined),0.5,3.2,-1.5,/,-2.5
SMILES,D1 agonist,D1 antagonist,D1 PAM,DRD3 antagonist,DRD3 agonist
Cc1ccc(NC(=S)NC(=O)Cc2ccccc2)c(O)c1,33.2*,-10.1,0.1,0.1,6.0
CCn1c(NCc2ccc3c(c2)OCO3)nc2ccccc21,6.1,-1.8,-6.4,-16.8,-1.3
CCOc1ccc(CNC(=O)CN2C(=O)CCn3nc(-c4cn(C)c5ccccc45)cc32)cc1OC,-0.1,-10.8,-2.4,/,-14.8
Cc1nnc(NC(=O)CSc2nc3ccccc3o2)s1,1.1,-1.1,5.3,-22.7,-19.2
O=C(c1ccccc1)c1ccc(OCC(O)CNCc2ccc(F)cc2)cc1 (centres undefined),51.6*,-17.9,-2.5,-18.0,-16.0
CCn1cc2nc(SCC(=O)Nc3ccc(C)cc3C)n(Cc3ccc(C)cc3)c(=O)c2n1,9.5,-6.2,-6.5,/,-21.3
CCOC(=O)Nc1sc(C)nc1-c1ccccc1,1.1,-49.2*,-8.8,19.1,9.4
Cc1c(C(=O)N2CCN(S(C)(=O)=O)CC2)oc2ccccc12,3.1,-2.0,-5.8,-21.8,-2.5
CCc1nc2ccc(C(=O)N3CCN(c4ccc([N+](=O)[O-])cc4)CC3)cc2nc1CC,0.0,-14.9,-2.8,13.3,2.7
CNCc1ccccc1Sc1cccc(O)c1,10.4,-1.5,-7.0,-15.5,-10.2
COc1ccc(C(c2nnnn2C2CCCCC2)N2CCN(C/C=C/c3ccccc3)CC2)cc1 (centres undefined),/,/,/,-83.8*,-16.7
Cn1c(SCc2nc(-c3ccccc3)no2)nnc1-c1cccs1,-0.3,28.9,-4.0,11.1,32.3*
Cc1ccc(-c2noc(C3CCCN(C(=O)c4cccc(F)c4)C3)n2)cc1 (centres undefined),11.5,-31.1*,0.9,-6.0,4.7
COc1ccc2c(c1)OC[C@H]1[C@H]2N2C(=O)CN(Cc3ccccc3)C(=O)[C@@]2(C)[C@H]1c1ccccc1,/,/,/,-20.9,0.0
COCc1cc(C)nc(SCC(=O)N2CCC(C)CC2)c1C#N,5.8,-56.8*,-0.3,-12.2,-6.3
CC(C)(C)c1ccc(C(=O)CCC(=O)OCC(=O)NCCc2ccc(S(N)(=O)=O)cc2)cc1,4.7,-34.2*,-3.9,0.9,3.5
COC(=O)c1cc(NC(=O)c2oc(=O)c3ccccc3c2-c2ccccc2)cc(C(=O)OC)c1,-0.5,5.0,4.0,/,1.9
CCc1c(C)nc2nncn2c1Nc1cccc(C)c1,3.7,8.3,-2.0,/,4.2
Cc1ccc(C(CNC(=O)Nc2ccc(Cl)cc2)N2CCN(C)CC2)cc1 (centres undefined),5.8,-44.0*,-14.4,-23.1,-15.1
C#Cc1ccc(CN2CCC(Oc3cc(C(=O)NC4CC4)ccc3OC)CC2)cc1,3.7,-45.0*,-10.8,-20.4,-5.4
Cc1cc(C)c2c(n1)sc1c(=O)n(Cc3ccccc3Cl)nnc12,-0.1,-8.4,-4.5,-51.2*,3.2
Cc1ccc(C(C)C)c(OC/C(O)=C(\C#N)c2nc3ccccc3[nH]2)c1,1.8,-31.7*,-3.8,8.2,6.8
COc1ccccc1NC(=O)COC(=O)CCC(=O)c1cccs1,-0.4,-17.2,-4.8,13.0,5.7
O=C(NC1CC2CCCC(C1)N2C(=O)Nc1ccc(F)cc1)c1ccccc1 (centres undefined),2.7,-19.6,-1.6,-4.1,0.5
CCN1C(=NCCCOC(C)C)N[C@@H](CCc2ccccc2)[C@H](C(=O)NCCCOC(C)C)[C@H]1C,2.2,3.5,-1.4,0.0,6.8
